These results are taken from PubChem BioAssay AID504853 (Southern Research Specialized Biocontainment Screening …, 2011).

Measured potencies and affinities stand elsewhere. Calls of active or inactive are those of the source. How the calls were made is not given here.

This experiment can be described thus: HepG2 cell cytotoxicity, dose response, cytotoxicity control, set 3 (AID 504853). To be noted: series mostly up to 50 µM.
For the compound `CCSc1nc(C)c(C)c(=O)[nH]1`, the outcome was inactive. As for `CC(C)CCNC(=O)CSc1nc2ccccc2c(=O)[nH]1`, the compound was classed as inactive. For `O=C(CSc1nc2ccccc2c(=O)[nH]1)NCc1ccc(Cl)cc1` the value was “inactive”; for `CC1CCN(C(=O)CSc2nc3ccccc3c(=O)[nH]2)CC1`, “inactive”. With `O=c1[nH]c(=S)[nH]c2ccccc12`, the compound was called inactive. `Cc1nc(SCC(N)=O)[nH]c(=O)c1C`: the call was inactive. For `CNC(=O)CSc1nc2ccccc2c(=O)[nH]1` the value was “inactive”; for `COC(=O)C(C)Oc1ccc(Cc2ncc(C(F)(F)F)cc2Cl)cc1` (stereo not given), “inactive”; for `CCC(Sc1nc2ccccc2c(=O)[nH]1)C(=O)NC1CCCCC1` (stereo not given), “inactive”. `CC1CCN(C(=O)C2CCN(c3nnc(-n4cccc4)s3)CC2)CC1`: the outcome was inactive. On to `COc1cccc(NC(=O)CSc2nc3c(c(=O)[nH]2)CCC3)c1`, for which the result was inactive.

Turning to `COc1cccc(NC(=O)CSc2nc3ccccc3c(=O)[nH]2)c1`, the outcome was inactive. As for `CN(C)C(=O)CSc1nc2ccccc2c(=O)[nH]1`, the result was inactive. For `Nc1cc(=O)[nH]c(SCC(=O)NC2CCCCC2)n1` the value was “inactive”; for `Cc1c[nH]c(=S)[nH]c1=O`, “inactive”; for `CCOC(=O)CSc1nc(C)c(C)c(=O)[nH]1`, “inactive”.

Regarding `O=C(CSc1nc2c(c(=O)[nH]1)CCC2)NC1CCCCC1`, the compound was called inactive. For `Cc1nc(SCc2ccccc2Cl)[nH]c(=O)c1C` the value was “inactive”; for `CC(C)CCNC(=O)CSc1nc2c(c(=O)[nH]1)CCC2`, “inactive”.

As to `O=C(CSc1nc2ccccc2c(=O)[nH]1)NC1CCCCC1`, the compound was classed as inactive. Under `O=C(CSc1nccc(=O)[nH]1)NC1CCCCC1` stands “inactive”. Under `Cc1cc(=O)[nH]c(SCC(=O)NC2CCCCC2)n1` stands “inactive”.

Take `NC(=O)CSc1nc2ccccc2c(=O)[nH]1`: the result was inactive. For `O=C(CSc1nc2ccccc2c(=O)[nH]1)NC1CCCC1` the value was “inactive”; for `Cc1ccc(NC(=O)CSc2nc3ccccc3c(=O)[nH]2)cc1Cl`, “inactive”.
